PubChem BioAssay (EPA / NIEHS)
Active and inactive are the calls of the source. The calls were made as follows: active = hit-call score of the fitted dose curve at least 0.9, where 1 is the maximum; inactive = score below 0.9.

What was measured:
Settings in all cases: mRNA level, 48 h; actives raise or lower the signal
[1] = read-out: ATP-citrate lyase (ACLY), ACLY (gene 47); test: LTEA_HepaRG_ACLY: Life Technologies and Expression Analysis (LTEA) Assay for ATP-citrate lyase (ACLY) using HepaRG (AID 2283466)
Outline: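 qRT-PCR readout of ACLY transcript after 48 h chemical treatment of HepaRG cells; expression normalized to three housekeeping genes. Eight-point half-log series, highest 100 uM, 0.5% DMSO vehicle. Gain or loss fitted against DMSO baseline.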

[2] = read-out: Peroxisomal acyl-coenzyme A oxidase 1 (ACOX1) gene, ACOX1 (gene 51); test: LTEA_HepaRG_ACOX1: Life Technologies and Expression Analysis (LTEA) Assay for Peroxisomal acyl-coenzyme A oxidase 1 (ACOX1) gene using HepaRG (AID 2283467)
Outline: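 HepaRG, 48 h chemical exposure, 8-pt half-log series from 100 uM top, 0.5% DMSO vehicle, duplicates. Readout: ACOX1 mRNA by Fluidigm qRT-PCR, housekeeping-normalized; bidirectional fit vs DMSO baseline.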

[3] = read-out: Alkaline Phosphatase, Placental (ALPP) gene, ALPP (gene 250); test: LTEA_HepaRG_ALPP: Life Technologies and Expression Analysis (LTEA) Assay for Alkaline Phosphatase, Placental (ALPP) gene using HepaRG (AID 2283468);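 as to AC50: differentiated human HepaRG liver cells in serum-free induction medium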
Outline: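 Using human liver HepaRG cells, chemicals are tested in duplicate over 48 h at half-log concentrations topping at 100 uM; phenobarbital 1 mM serves as induction control. ALPP mRNA change by qRT-PCR, bidirectional fit against vehicle.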

[4] = read-out: Bcl-2 (BAD) gene, BAD (gene 572); test: LTEA_HepaRG_BAD: Life Technologies and Expression Analysis (LTEA) Assay for Bcl-2 (BAD) gene using HepaRG (AID 2283469)
Outline: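 HepaRG, 48 h exposure, 8-pt half-log curve from 100 uM in 0.5% DMSO, duplicates. Readout: TaqMan qRT-PCR for BAD mRNA, housekeeping-normalised (ACTB/GAPDH/POLR2A); gain or loss fitted against DMSO baseline.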

[5] = read-out: Bcl-2 (BAX) gene, BAX (gene 581); test: LTEA_HepaRG_BAX: Life Technologies and Expression Analysis (LTEA) Assay for Bcl-2 (BAX) gene using HepaRG (AID 2283470)
Outline: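 Cells were thawed, plated for 48 h, moved to serum-free induction medium and dosed for 48 h (highest concentration 100 uM, half-log steps, 0.5% DMSO). Total RNA was then analysed for BAX expression by qRT-PCR.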

[6] = read-out: adenosine kinase (ADK) gene, ADK (gene 132); test: LTEA_HepaRG_ADK: Life Technologies and Expression Analysis (LTEA) Assay for adenosine kinase (ADK) gene using HepaRG (AID 2283471)
Outline: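 Differentiated HepaRG cells dosed 48 h in serum-free induction medium, 0.5% DMSO vehicle, eight half-log concentrations from 100 uM, in duplicate. ADK mRNA by TaqMan qRT-PCR normalised to ACTB, GAPDH, POLR2A; bidirectional fit versus DMSO.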

[7] = read-out: Alpha-fetoprotein (AFP) gene, AFP (gene 174); test: LTEA_HepaRG_AFP: Life Technologies and Expression Analysis (LTEA) Assay for Alpha-fetoprotein (AFP) gene using HepaRG (AID 2283472)
Outline: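 Chemicals were tested on differentiated HepaRG cells for 48 hours at eight concentrations up to 100 uM, with 0.5% DMSO as vehicle. AFP expression was then quantified by qRT-PCR and analyzed for gain or loss relative to DMSO.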

BCL2L11 (gene 10018) = test: LTEA_HepaRG_BCL2L11: Life Technologies and Expression Analysis (LTEA) Assay for Bcl-2 (BCL2L11) gene using HepaRG (AID 2283473)
Outline: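 Human hepatic HepaRG cultures are treated 48 h with test chemicals (maximum 100 uM, 0.5% DMSO vehicle). Expression of BCL2L11 is measured by qRT-PCR against ACTB, GAPDH and POLR2A, with activity in either direction scored relative to vehicle.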

[8] = read-out: Apolipoprotein A-V (APOA5) gene, APOA5 (gene 116519); test: LTEA_HepaRG_APOA5: Life Technologies and Expression Analysis (LTEA) Assay for Apolipoprotein A-V (APOA5) gene using HepaRG (AID 2283474)
Outline: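 Concentration-response of APOA5 expression in HepaRG: eight half-log doses to 100 uM, 48 h, qRT-PCR normalized to ACTB/GAPDH/POLR2A, bidirectional fitting with 0.5% DMSO as baseline.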

[9] = read-out: Apoptosis regulator Bcl-2 (Homo sapiens) (UniProt P10415); test: LTEA_HepaRG_BCL2: Life Technologies and Expression Analysis (LTEA) Assay for Bcl-2 gene using HepaRG (AID 2283475)
Outline: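 Plated human HepaRG cells are exposed to test chemicals for 48 h across eight concentrations from 100 uM downward in half-log steps (0.5% DMSO). BCL2 expression is then measured by qRT-PCR with housekeeping normalisation and fitted bidirectionally against vehicle.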

[10] = read-out: Bcl-2 (BID) gene, BID (gene 637); test: LTEA_HepaRG_BID: Life Technologies and Expression Analysis (LTEA) Assay for Bcl-2 (BID) gene using HepaRG (AID 2283476)
Outline: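 Cells are plated, cultured 48 h, switched to serum-free induction medium, then dosed 48 h (100 uM top, half-log steps, 0.5% DMSO). RNA is isolated and BID expression read by qRT-PCR.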

Caspase-3 (Homo sapiens) = Caspase-3 (Homo sapiens) (UniProt P42574); test: LTEA_HepaRG_CASP3: Life Technologies and Expression Analysis (LTEA) Assay for cysteine-aspartic acid protease (CASP3) using HepaRG (AID 2283477)
Sequence of Caspase-3 (Homo sapiens) (P42574 whole entry, looked up): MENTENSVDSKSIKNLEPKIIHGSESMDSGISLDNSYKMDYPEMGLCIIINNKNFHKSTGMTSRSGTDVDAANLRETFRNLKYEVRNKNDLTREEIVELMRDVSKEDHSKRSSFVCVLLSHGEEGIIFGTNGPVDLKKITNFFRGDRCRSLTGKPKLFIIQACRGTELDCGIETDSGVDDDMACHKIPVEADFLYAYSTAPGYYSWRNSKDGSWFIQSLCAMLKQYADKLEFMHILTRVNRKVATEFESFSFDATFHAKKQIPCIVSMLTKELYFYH
Outline: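 Transcript-level assay: CASP3 mRNA in human HepaRG after 48 h treatment, eight half-log concentrations from 100 uM in 0.5% DMSO, quantified by qRT-PCR.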

[11] = read-out: Cytochrome P450 (CYP24A1), CYP24A1 (gene 1591); test: LTEA_HepaRG_CYP24A1: Life Technologies and Expression Analysis (LTEA) Assay for Cytochrome P450 (CYP24A1) using HepaRG (AID 2283478)
Outline: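 Gene expression of CYP24A1 by TaqMan qRT-PCR in HepaRG after 48 h treatment, highest concentration 100 uM; activity fitted in both directions relative to DMSO vehicle.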

[12] = read-out: cysteine-aspartic acid protease (CASP8), CASP8 (gene 841); test: LTEA_HepaRG_CASP8: Life Technologies and Expression Analysis (LTEA) Assay for cysteine-aspartic acid protease (CASP8) using HepaRG (AID 2283480)
Outline: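 qRT-PCR readout of CASP8 mRNA, normalized to three housekeeping genes, after 48 h chemical exposure of HepaRG cells; 8-point half-log series, top 100 uM, 0.5% DMSO vehicle. Bidirectional curve fitting against DMSO baseline.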

[13] = read-out: Cytochrome P450 (CYP2B6), CYP2B6 (gene 1555); test: LTEA_HepaRG_CYP2B6: Life Technologies and Expression Analysis (LTEA) Assay for Cytochrome P450 (CYP2B6) using HepaRG (AID 2283481)
Outline: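 Human HepaRG, 48 h dosing, 0.5% DMSO vehicle, top dose 100 uM. CYP2B6 transcript by qRT-PCR, housekeeping-normalized, bidirectional curve fit.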

[14] = read-out: Cytochrome P450 2C19 (Homo sapiens) (UniProt P33261); test: LTEA_HepaRG_CYP2C19: Life Technologies and Expression Analysis (LTEA) Assay for CYP2C19 using HepaRG (AID 2283482)
Outline: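 Endpoint: CYP2C19 mRNA change, bidirectional fit vs 0.5% DMSO. Cells: HepaRG, 48 h exposure, eight-point series topping at 100 uM. Quantitation: qRT-PCR normalized to ACTB, GAPDH, POLR2A.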

CYP2C8 (gene 1558) = test: LTEA_HepaRG_CYP2C8: Life Technologies and Expression Analysis (LTEA) Assay for CYP2C8 using HepaRG (AID 2283483)
Outline: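 HepaRG (human liver line), 48 h chemical exposure, 8-pt half-log series from 100 uM, 0.5% DMSO vehicle. Readout: CYP2C8 transcript by qRT-PCR, housekeeping-normalized. Bidirectional fit vs DMSO baseline.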

CYP2C9 (gene 1559) = test: LTEA_HepaRG_CYP2C9: Life Technologies and Expression Analysis (LTEA) Assay for CYP2C9 using HepaRG (AID 2283484)
Outline: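 HepaRG, 48 h dosing, 8-pt half-log series, top 100 uM, 0.5% DMSO vehicle. Read-out: CYP2C9 transcript by TaqMan qRT-PCR, housekeeping-normalized (ACTB/GAPDH/POLR2A). Gain or loss fitted vs DMSO baseline.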

CYP2E1 (gene 1571) = test: LTEA_HepaRG_CYP2E1: Life Technologies and Expression Analysis (LTEA) Assay for CYP2E1 using HepaRG (AID 2283485)
Outline: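 Readout is qRT-PCR of CYP2E1 mRNA, normalized to three housekeeping genes and fitted bidirectionally against 0.5% DMSO. HepaRG cells were dosed 48 h at eight concentrations, highest 100 uM with half-log dilutions.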

[15] = read-out: Cytochrome P450 (CYP1A2), CYP1A2 (gene 1544); test: LTEA_HepaRG_CYP1A2: Life Technologies and Expression Analysis (LTEA) Assay for Cytochrome P450 (CYP1A2) using HepaRG (AID 2283479)
Outline: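 In duplicate wells, HepaRG cultures maintained in 0.5% DMSO were treated 48 h across an 8-point, half-log series topping at 100 uM; phenobarbital (1 mM) served as induction control. Expression was read by qRT-PCR.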

Measured: AC50

Sequence of Apoptosis regulator Bcl-2 (Homo sapiens) (P10415 whole entry, looked up): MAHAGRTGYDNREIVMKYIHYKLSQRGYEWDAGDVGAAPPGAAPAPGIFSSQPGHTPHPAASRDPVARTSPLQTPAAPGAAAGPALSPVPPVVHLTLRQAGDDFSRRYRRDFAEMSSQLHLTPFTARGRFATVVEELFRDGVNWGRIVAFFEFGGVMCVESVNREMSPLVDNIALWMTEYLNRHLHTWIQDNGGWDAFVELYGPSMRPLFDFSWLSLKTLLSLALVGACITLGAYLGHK
Sequence of Cytochrome P450 2C19 (Homo sapiens) (P33261 whole entry, looked up): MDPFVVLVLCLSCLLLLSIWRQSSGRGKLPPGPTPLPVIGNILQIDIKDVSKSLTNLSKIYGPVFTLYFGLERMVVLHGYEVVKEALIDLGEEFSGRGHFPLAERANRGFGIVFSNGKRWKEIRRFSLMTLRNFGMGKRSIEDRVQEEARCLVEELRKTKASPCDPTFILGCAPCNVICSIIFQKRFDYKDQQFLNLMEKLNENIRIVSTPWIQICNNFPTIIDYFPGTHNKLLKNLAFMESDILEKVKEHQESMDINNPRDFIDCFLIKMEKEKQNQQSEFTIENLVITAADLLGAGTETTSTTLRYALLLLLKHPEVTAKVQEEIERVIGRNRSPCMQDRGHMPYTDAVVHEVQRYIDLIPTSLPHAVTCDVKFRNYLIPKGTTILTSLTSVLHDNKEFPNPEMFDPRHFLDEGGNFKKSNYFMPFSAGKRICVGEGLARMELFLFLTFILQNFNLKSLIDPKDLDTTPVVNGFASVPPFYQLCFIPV

OCCCBr
active: [13] 40.8 µM
not listed: [15]
inactive: all other assays above

Nc1ccc(Cc2ccc(N)cc2)cc1
active: [15] 31.3 µM | [13] 11.5 µM | [14] 14.5 µM | CYP2C9 (gene 1559) 20 µM
not listed: [5]
inactive: all other assays above

Cc1cccc(N)c1N
active: [2] 50 µM | [7] 81.5 µM | BCL2L11 (gene 10018) 9.92 µM | [8] 37.6 µM | CYP2C9 (gene 1559) 50 µM | CYP2E1 (gene 1571) 58.1 µM
not listed: CYP2C8 (gene 1558) | [15]
inactive: all other assays above

CCNS(=O)(=O)C(F)(F)C(F)(F)C(F)(F)C(F)(F)C(F)(F)C(F)(F)C(F)(F)C(F)(F)F
active: [7] 65.2 µM | [8] 48.2 µM | CYP2E1 (gene 1571) 48.2 µM
not listed: [5] | [11] | CYP2C8 (gene 1558)
inactive: all other assays above

CCOc1cccc(C2(N3CCN(c4ccccc4)CC3)CCC(C)CC2)c1 (stereo not given)
active: [13] 30.8 µM
not listed: [5] | CYP2C8 (gene 1558) | [15]
inactive: all other assays above

Oc1ccc2ccc3cccc4ccc1c2c34
active: CYP2E1 (gene 1571) 50 µM
not listed: [5] | CYP2C8 (gene 1558) | [15]
inactive: all other assays above

CC(C)(OOC(C)(C)c1ccccc1)c1ccccc1
active: [13] 7.24 µM | [14] 30 µM | CYP2E1 (gene 1571) 35.1 µM
not listed: [5] | CYP2C8 (gene 1558)
inactive: all other assays above

Cc1ccc(N)c(N)c1
active: [13] 50 µM | CYP2E1 (gene 1571) 50 µM
not listed: [11] | CYP2C8 (gene 1558) | [15]
inactive: all other assays above

O=C(N[C@H](c1ccccc1)[C@@H]1CN2CCC1CC2)c1c(Cl)ccc(C(F)(F)F)c1Cl
active: [1] 78.7 µM | [3] 11.8 µM | [5] 75.3 µM | [6] 58 µM | [7] 22.8 µM | BCL2L11 (gene 10018) 11.3 µM | [8] 72.6 µM | Caspase-3 (Homo sapiens) 70 µM | [12] 73.7 µM | [13] 42 µM | [14] 75.2 µM | CYP2C9 (gene 1559) 69.5 µM | CYP2E1 (gene 1571) 44.5 µM
inactive: [4] | [9] | [10] | [11]

O=[N+]([O-])c1ccc(Oc2ccc(Cl)cc2Cl)cc1
active: [7] 66.9 µM | [15] 27.2 µM | [13] 12.8 µM | [14] 12.4 µM | CYP2E1 (gene 1571) 58 µM
not listed: [3] | [11]
inactive: all other assays above

CCC12COCN1COC2
not listed: [11] | [15]
inactive: all other assays above

CCOC(=O)[C@]1(c2ccccc2)Oc2ccccc2[C@@H]1N
active: [2] 87.5 µM | [3] 50 µM | [5] 75.7 µM | [8] 83.3 µM | [9] 88.7 µM | [15] 15.8 µM | [13] 81.9 µM | [14] 78.2 µM | CYP2C9 (gene 1559) 74.3 µM | CYP2E1 (gene 1571) 75.2 µM
inactive: [1] | [4] | [6] | [7] | BCL2L11 (gene 10018) | [10] | Caspase-3 (Homo sapiens) | [11] | [12]

CN(C)c1ccccc1
active: [13] 33.4 µM
inactive: all other assays above

CCCSC(=O)N(CCC)CCC
active: [13] 50 µM
not listed: [2] | [5] | [11] | [15]
inactive: all other assays above
